# Screening results deposited in PubChem by Broad Institute.
# In the library only some 6.7% were active in any assay of this set; here they are far more common.
# Pf Dd2 inh: P. falciparum Dd2 growth inhibitors, primary screen, SYBR Green fluorescence, single dose replicates | 72 h; hits give low values | activity change, % at 10 µM | 2.3% of 94,000 active; in the data active = activity change below about -80%; inconclusive = no clear call, values can overlap the other calls
# T cruzi growth-1: T. cruzi intracellular proliferation inhibitors, primary screen, cell-based, beta-gal Tulahuen parasites, NIH3T3 host, luminescence. inhibition, % at 8.34 µM. AID 624255, 2012. 5.9% of 77,000 active. T. cruzi beta-gal in NIH3T3, GalScreen luminescence, 90 h;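 active = mean inhibition above about 93%, with at least 55% of replicates each passing it, limit read from the data, passing the limit was not always enough; inconclusive = only one of those two conditions holds; inactive = neither condition holds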
# C diff HTS: C. difficile growth inhibitors, primary screen, HTS; growth activity, negative = inhibition, % at 16 µg/mL (by protocol); 0.25% of 86,000 active; Clostridium difficile clinical isolate growth, OD600, 24 h; hits give low values; AID 1259249, 2017;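 active = mean growth activity at or below -80% and every replicate also at or below -80%; inconclusive = mean at or below -80% but some replicate above -80%; inactive = mean growth activity above -80%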;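 note: 0% = DMSO wells and -100% = levofloxacin 16 µg/mL wells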
# T cruzi growth-2: T. cruzi intracellular proliferation inhibitors, confirmation, cell-based, NIH3T3 host, beta-gal parasite, luminescence, cherry-pick. shares compounds with T cruzi growth-1. AID 651739, 2012. inhibition, % at 8.35 µM. T. cruzi beta-gal in NIH3T3, GalScreen luminescence, 90 h. 72% of 5,600 active;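 active = mean replicate inhibition above about 95% and at least 55% of replicates individually reaching it, limit read from the data; inconclusive = only one of the two criteria is met; inactive = neither criterion is met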
# T cruzi growth-3: inhibitors of intracellular T. cruzi replication, confirmation, NIH3T3 host cells, beta-gal parasites, cherry-pick, set 2; shares compounds with T cruzi growth-1; inhibition, % at 2.09 µM; T. cruzi beta-gal in NIH3T3, GalScreen luminescence, 90 h; 21% of 5,600 active;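 active = mean inhibition above about 95%, with at least 55% of replicates also reaching it, limit read from the data; inconclusive = meets just one of the two conditions; inactive = meets neither condition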;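 note: plate controls were neutral control median for no effect and positive control median for full effect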
# NIH3T3 tox: cytotoxicity in mouse NIH/3T3 fibroblasts, confirmation, cytotoxicity control for T. cruzi proliferation inhibitor project, cell-based, cherry-pick, single point; shares compounds with T cruzi growth-1; NIH/3T3 viability, CellTiter-Glo ATP luminescence, 90 h; cytotoxicity (signal decrease), % at 8.35 µM; 14% of 5,600 active;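 active = mean signal decrease across replicates above about 35% based on untreated-well scatter, with enough replicates individually passing, limit read from the data; inconclusive = no rule stated though some were filed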;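 note: 0% = median of neutral control wells and 100% = median of positive control wells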
# NIH3T3 tox 2: NIH/3T3 fibroblast cytotoxicity, confirmation, cytotoxicity control, cell-based, cherry-pick, single point, set 2; NIH/3T3 viability, CellTiter-Glo ATP luminescence, 90 h; 56% of 5,600 active; inhibition, % at 24.9 µM; shares compounds with T cruzi growth-1;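 active = mean loss of cell viability signal at or above a set limit, and enough replicates individually reaching it; inconclusive = meets only the mean limit or only the replicate share; inactive = meets neither condition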;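 note: 0% = median of neutral control wells and 100% = median of positive control wells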
# An asterisk follows results filed as active; u = inconclusive; x = no result given; ! = a repeat was not active.
SMILES,Pf Dd2 inh,T cruzi growth-1,C diff HTS,T cruzi growth-2,T cruzi growth-3,NIH3T3 tox,NIH3T3 tox 2
COCC#Cc1ccc2c(c1)O[C@H](CN(C)Cc1cncnc1)[C@@H](C)CN([C@@H](C)CO)S2(=O)=O,-7.4,-3.6,2.7,x,x,x,x
O=C(Nc1ccccc1)N1CCCCN2[C@H](CO)[C@@H](c3ccc(-c4ccncc4)cc3)[C@@H]2C1,1.4,70.8,3.5,x,x,x,x
CN(C)C(=O)c1cccc(-c2ccc3c(c2)[C@@H]2[C@@H](CCN2C(=O)C2CCCC2)[C@H](CO)N3)c1,-54.6,x,0.3,x,x,x,x
COc1ccc(NC(=O)Nc2ccc3c(c2)C(=O)N([C@H](C)CO)C[C@@H](C)[C@H](CN(C)Cc2ccc(C(F)(F)F)cc2)O3)cc1,9.9,-11.2,-1.0,x,x,x,x
CC(C)C(=O)Nc1ccc2c(c1)C(=O)N(C)[C@H]1CC[C@H](CC(=O)Nc3ccccc3)O[C@H]1CO2,-8.3,63.9,-4.9,x,x,x,x
CC(C)(C)[S@](=O)N1Cc2cc(C(=O)NCCc3ccncc3)nc(-c3cccc(-c4ccccc4)c3)c2[C@@H]1CCO,-54.0,x,-12.0,x,x,x,x
COc1ccc(CN(C)C[C@H]2OCCCC[C@@H](C)Oc3ccc(NS(=O)(=O)c4ccc(OC)cc4)cc3C(=O)N([C@@H](C)CO)C[C@H]2C)cc1,-42.4,37.3,-5.7,x,x,x,x
COc1ccccc1C#Cc1ccc2c(c1)O[C@H](CN(C)Cc1ccccc1)[C@H](C)CN([C@@H](C)CO)S2(=O)=O,-72.2,122.5*,13.3,104.7*,114.7*,-15.9,-22.4
CC(=O)N1CCCCN2[C@@H](CO)[C@H](c3ccc(-c4ccccc4)cc3)[C@@H]2C1,-12.7,103.8*,-19.7,64.9,45.8,32.4,42.4*
COc1ccc(S(=O)(=O)N(C)C[C@H]2OCCCC[C@H](C)Oc3ccc(N(C)C)cc3C(=O)N([C@H](C)CO)C[C@@H]2C)cc1,-88.0*,101.9*!,2.3,50.9,21.3,-25.1,-13.6
C[C@@H]1CCCCO[C@@H](CN(C)C(=O)Nc2cccc3ccccc23)[C@@H](C)CN([C@H](C)CO)C(=O)c2cc(NS(=O)(=O)c3ccccc3)ccc2O1,-40.2,x,x,x,x,x,x
CC(C)C(=O)Nc1ccc2c(c1)C(=O)N(C)[C@H]1CC[C@H](CC(=O)Nc3ccccc3F)O[C@@H]1CO2,15.0,-43.4,2.7,x,x,x,x
CCC(=O)N1CCCCN2[C@H](C1)[C@H](c1ccc(-c3cccnc3)cc1)[C@@H]2CO,-77.8,113.1*,-6.0,33.6,-0.5,5.8,-9.3
CO[C@H]1CN(C)C(=O)c2cc(NS(=O)(=O)c3cccc(F)c3)ccc2OC[C@@H](C)N(Cc2cc(F)ccc2F)C[C@@H]1C,4.0,112.2*,7.8,110.1*,25.9,-6.9,13.0
C[C@@H]1CN([C@H](C)CO)C(=O)c2cc(NS(=O)(=O)c3ccc(Cl)cc3)ccc2O[C@@H]1CN(C)Cc1ccc(C(F)(F)F)cc1,11.2,128.3*,19.1,u,3.1,94.1*,102.9*
O=C(C[C@@H]1CC[C@@H]2[C@H](COC[C@@H](O)CN2Cc2cc(F)ccc2F)O1)N[C@@H]1CCN(Cc2ccccc2)C1,-11.2,94.7,-1.6,x,x,x,x
C[C@@H]1CCCCO[C@@H](CN(C)C(=O)Nc2ccc(F)cc2)[C@H](C)CN([C@@H](C)CO)C(=O)c2cc(NC(=O)Nc3ccccc3)ccc2O1,20.5,104.4,-2.3,x,x,x,x
N#C[C@H]1N[C@H](CO)[C@@H]1c1ccc(C#CC2CCCC2)cc1,-25.1,31.1,-5.4,x,x,x,x
CCCNC(=O)[C@H]1[C@H](CO)[C@H]2Cn3c(ccc(C4=CCCC4)c3=O)[C@@H]1N2Cc1ccncc1,22.2,98.7*,-6.3,41.1,28.8,10.1,9.7
C[C@H]1CN([C@@H](C)CO)S(=O)(=O)c2ccc(-c3ccccc3F)cc2O[C@H]1CN(C)Cc1ccncc1,13.8,106.6*,-5.3,99.0*,91.7,32.2,56.4*
C[C@H](CO)N1C[C@H](C)[C@@H](CN(C)Cc2cccc(C(=O)O)c2)Oc2ncc(-c3ccccc3F)cc2C1=O,-16.2,36.2,-4.3,x,x,x,x
C[C@H]1CN([C@@H](C)CO)C(=O)Cc2cc(NC(=O)C3CC3)ccc2O[C@@H]1CN(C)Cc1ccccc1,-35.9,19.2,4.6,x,x,x,x
CC(C)C#Cc1ccc2c(c1)O[C@H](CN(C)C(=O)c1cccc(F)c1)[C@@H](C)CN([C@H](C)CO)S2(=O)=O,-59.8,u,20.3,106.2*,70.6,12.8,u
C[C@H]1CN([C@@H](C)CO)C(=O)c2cccc(NC(=O)c3cnccn3)c2O[C@H]1CN(C)C(=O)Nc1ccc(C(F)(F)F)cc1,-30.0,12.4,-0.4,x,x,x,x
CO[C@@H]1CN(C)C(=O)c2cc(NC(=O)c3nc4ccccc4s3)ccc2OC[C@H](C)N(Cc2cncnc2)C[C@H]1C,-2.4,-11.1,x,x,x,x,x
SMILES,Pf Dd2 inh,T cruzi growth-1,C diff HTS,T cruzi growth-2,T cruzi growth-3,NIH3T3 tox,NIH3T3 tox 2
COCC#Cc1ccc([C@@H]2[C@@H](CO)N3CCCCN(Cc4cncnc4)C[C@@H]23)cc1,23.5,105.6*,-4.4,u,-11.1,7.0,-1.3
C[C@H]1CN([C@@H](C)CO)C(=O)c2cccc(NC(=O)c3ccc(-c4nccs4)cc3)c2O[C@H]1CN(C)C(=O)Nc1ccc(C(F)(F)F)cc1,-44.8,94.6,x,x,x,x,x
CC(C)CC#Cc1ccc([C@H]2[C@H](CO)N3CCCCN(C(=O)c4ccc5c(c4)OCO5)C[C@@H]23)cc1,-28.5,83.8,0.5,x,x,x,x
C[C@H](CO)N1C[C@H](C)[C@H](CN(C)S(C)(=O)=O)OCc2ccccc2-c2c(n(C)c3ccccc23)C1=O,-16.4,x,-6.2,x,x,x,x
COc1ccc(CN(C)C[C@H]2OCCCC[C@H](C)Oc3ccc(NC(=O)Nc4c(C)noc4C)cc3C(=O)N([C@@H](C)CO)C[C@@H]2C)cc1,-22.3,20.8,-2.4,x,x,x,x
Cc1ccccc1-c1ccc2c(c1)O[C@H](CN(C)Cc1ccncc1)[C@@H](C)CN([C@H](C)CO)S2(=O)=O,-68.1,93.6,5.2,x,x,x,x
CN1c2ccc(-c3ccccc3F)cc2[C@@H]2[C@@H](CCN2S(=O)(=O)c2ccccc2F)[C@H]1CO,5.6,92.1,9.1,x,x,x,x
COc1cccc(NC(=O)N(C)C[C@@H]2Oc3ncc(C#Cc4ccccc4)cc3C(=O)N([C@H](C)CO)C[C@H]2C)c1,-44.9,121.4*,1.0,106.5*,111.3*,16.6,27.6*
C[C@@H]1CN([C@H](C)CO)C(=O)c2cc(NS(=O)(=O)c3ccc(F)cc3)ccc2O[C@@H]1CN(C)Cc1ccc(C(F)(F)F)cc1,9.1,68.9,-7.9,x,x,x,x
C[C@@H]1CN([C@@H](C)CO)C(=O)c2cc(NS(=O)(=O)c3ccccc3)ccc2O[C@@H]1CN(C)S(=O)(=O)c1cccs1,-11.3,21.0,-5.2,x,x,x,x
